The campaign covered roughly 4,100 compounds. About 1,600 (39%) were called active. Not shown: some 25% with an inconclusive outcome. Calls follow the shape of the dose curve; as a rule, active = well fitted inhibition curve with a large enough effect; inconclusive = small, poorly fitted or top-dose-only effect; inactive = no such curve, though single readings can be large or run the other way. The list shows a part of the results.
Experiment: qHTS Validation assay for Inhibitors of Plasmodium falciparum Dd2 growth in vitro; also: nearly all actives have a fitted effect of over 70% in size
Details: P. falciparum Dd2 in RBCs, SYBR Green growth, 72 h; series mostly up to 28.7 µM; activity change, negative = inhibition: at the top concentration
Method in brief: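 P. falciparum Dd2-infected red blood cells (2.5% hematocrit, 0.3% parasitemia) grown 72 h at 37 °C under 5% O2 with compounds in a titration, 29 uM to 0.5 nM final. Growth read as SYBR Green-1 fluorescence after ~16 h lysis; artesunate 300 nM as positive control.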
% is scaled to controls: 0 for no effect and ±100 for the full control effect; potency is read from the fitted curve at half-maximal effect.

Activity change, negative = inhibition, inactive:
COc1cc(OC)c(NC(=O)n2ncc3cc(Cl)ccc32)cc1Cl 35%
COc1cccc(OC)c1C(=O)Nc1cccc(-c2nc3cc(C)cc(C)c3o2)c1 46.6%
COc1ccc(C(=O)Nc2cc(-c3nc4ccccc4s3)ccc2OC)cc1 21.4%
CN(C)CC1(O)CCC2(CCN(C(=O)c3nccc4ccccc34)CC2)CC1 6.94%
CCc1ccc(OCC(=O)N(Cc2ccc(C(C)C)cc2)C2CCS(=O)(=O)C2)cc1 (stereo not given) -21.5%
COc1cccc(NC(=O)CCc2c(C)nc3c4cccnc4nn3c2C)c1 5.09%
Cc1ccc(C(=O)Nc2ccc(OCc3cc(=O)n4c(C)csc4n3)cc2)cc1 -7.09%
COc1ccc(-c2noc(-c3cccn3CC(=O)NC(C)C)n2)cc1F 14.4%
COc1ccc(Cn2c(=O)c3cccnc3n(CC(=O)Nc3ccc(C)c(F)c3)c2=O)cc1 17.6%
CC(C)c1ccc(OCc2ccc(C(=O)O)o2)cc1 -2.28%
Cc1cc(/C(N)=N/OC(=O)c2ccccc2Cl)no1 5.14%
Cc1ccc2nc(CCc3ccc(N)cc3)[nH]c2c1 19.4%
Cc1nc2c(c(-c3ccc(Cl)cc3)n1)CCN(C(=O)c1ccc(C(F)(F)F)cc1)CC2 31.3%
Cc1nc(-c2cccc(Cl)c2)n(CC(=O)NCc2ccc(F)cc2)c(=O)c1CCO 28.7%
O=C(CCC1CCCC1)N1CC(c2nnc(-c3ccncc3)o2)C2(CCOCC2)C1 (stereo not given) 10.2%
CCc1ccc2oc(-c3ccc(NC(=O)c4cc5ccccc5o4)cc3)nc2c1 -19.7%
O=C(c1cccc(Cl)c1)N1CCC(c2nn(Cc3ccccc3)c(=O)[nH]2)CC1 20.2%
COCCn1c(C)cnc1CC1CCN(C(=O)Nc2ccccc2F)C1 (stereo not given) 13.6%
CC(=O)NC1CC(c2cc(NCCCOC3CCN(C)CC3)ncn2)C1 (stereo not given) 29%
CNS(=O)(=O)c1cn(CC(=O)N2CCN(c3ccc(C(C)=O)cc3)CC2)cc1S(=O)(=O)NC 41.4%
Cc1cnc(CCNC(=O)Cn2c(=O)oc3ccccc32)n1C1CC1 -13.1%
CC1CCN(C(=O)c2cc3c(s2)CCC(C(=O)NCCCN2CCOCC2)C3)CC1 (stereo not given) -2.69%
CSCc1noc(Cc2c(C)nn(-c3ccccc3)c2C)n1 35%
COc1ccccc1-c1nnc2sc(COc3ccc(F)cc3)nn12 -15%
Cc1nc(-c2ccccc2OC2CN(S(=O)(=O)Cc3ccccc3F)C2)no1 -13%
Cc1cc(=O)n(C(C)C(=O)NCc2ccccc2Cl)c2c1c(C)nn2-c1ccccc1 (stereo not given) 27.8%
CCc1ccc(CNC(=O)C2CCN(c3cc(C(F)(F)F)nc(C)n3)CC2)cc1 0.317%
O=C(c1ccco1)N1CCC(Oc2ccccc2-c2nc(-c3ccccc3)no2)C1 (stereo not given) 5.65%
CC(=O)SC1CC(=O)N(c2c(C)cccc2C)C1=O (stereo not given) 25.1%
CC1(CNc2ccccc2)COc2ccc(C(=O)NCc3cccs3)cc2N1 (stereo not given) 0% [at 43.1 µM]
Cc1noc(C)c1CCC(=O)NC1CCc2nn(CC3CC3)c(=O)n2CC1 (stereo not given) 14.8%
CN1c2cc(C(=O)Nc3ccc(S(N)(=O)=O)cc3)ccc2C(=O)N2CCCCC21 (stereo not given) 39.2%
CC(C)(C(=O)N1CCN(Cc2ccccc2)CC(O)C1)c1ccccc1 (stereo not given) -5.37%
Cc1cc(Cl)ccc1-c1ccc(CNC2CN(C(=O)OC(C)(C)C)C2)cc1 37%
COc1cccc(C(=O)N2CCCC(Cc3noc(-c4ccncc4)n3)C2)c1 (stereo not given) 8.6%
O=C(c1ccccc1F)N1CCCCCC1c1nnc(-c2ccccc2)o1 (stereo not given) -13.5%

Potency, active:
CCCCN(CC)CCCNC(=O)c1ccc2c(c1)N(Cc1ccc(C)cc1)C(=O)c1ccccc1S2 1.88 µM
CCC(C)c1ccc(O)c(NC(=O)c2cncc(Br)c2)c1 (stereo not given) 2.99 µM
O=C(Cc1c[nH]c2ncc(-c3ccc(Cl)cc3)cc12)NCc1cccnc1 1.72 µM
Cc1cc(CN2CCC(CO)(Cc3ccccc3Cl)CC2)cc(C)c1O 16.8 µM
COc1ccc(-c2cc(C(=O)Nc3cc(OC)cc(C(=O)Nc4cccc(C(F)(F)F)c4)c3)[nH]n2)cc1 5.31 µM
COc1cc(NC(=O)c2ccc(N)nc2)cc(C(=O)Nc2cccc(C(F)(F)F)c2)c1 5.31 µM
O=c1cc(-c2cccnc2)oc2c(-c3ccccc3Oc3ccccc3)nccc12 17.2 µM
CCCn1c(=N)c(C(=O)NC2CCCC2)cc2c(=O)n3cccc(C)c3nc21 5.96 µM
COc1ccc2cc1Nc1ccc(cc1)C[C@H](NCc1ccc3c(c1)CCO3)C(=O)N(C)[C@H](C(=O)NCCC(C)C)C2 3.35 µM
C=C(C)COc1ccc(-c2ncnc(C(F)(F)F)c2-c2ccc(OC)cc2)c(O)c1 2.99 µM
CCCN1CCc2c(sc3nc(SC)n(-c4ccccc4)c(=O)c23)C1 2.66 µM
CCn1c(SCC(=O)NCCc2ccccc2)nc2sc3c(c2c1=O)CCN(C)C3 5.31 µM
COc1ccc(C)cc1NC(=O)N1CCCC2(C1)Nc1cccnc1NC2=NC1CCCC1 (stereo not given) 6.68 µM
COc1ccc2cc1Nc1ccc(cc1)C[C@H](NCc1cccc(C(=O)O)c1)C(=O)N(C)[C@H](C(=O)Nc1ccccc1OCc1ccccc1)C2 4.73 µM
CC1=C(C(=O)Nc2ccc(C)cc2C)C(c2ccc([N+](=O)[O-])cc2)n2ncc(C(=O)Nc3ccc(F)cc3)c2N1 (stereo not given) 2.99 µM
c1cc(-c2noc([C@@H]3Cc4nc[nH]c4CN3CC3CCCCC3)n2)ccn1 21.7 µM
COc1ccc(-c2c3c(nc4sc(C(=O)Nc5ccc(Cl)cc5)c(N)c24)CC(C)(C)CC3=O)cc1 0.376 µM
COc1cc(Br)c(C2CC(=O)Nc3cc4c(cc32)OCCO4)cc1OC (stereo not given) 2.37 µM
CCOc1ccc(NS(=O)(=O)c2csc(C(N)=O)c2)cc1 7.5 µM
COCCN(CCOC)c1nc(N)c2c(N)nc3c(c2c1C#N)CC(=O)N3Cc1ccc(Cl)cc1 5.96 µM
CCCN(CCC)CC(O)Cn1cc(/C=C/C(=O)c2ccc(C)cc2)c2ccccc21 (stereo not given) 4.73 µM
O=c1cc(CSc2ccc(Cl)cc2)nc(-c2ccccn2)[nH]1 5.96 µM
CC(C)N1C(=S)N(Cc2ccco2)C(=O)C1CC(=O)Nc1ccccc1 (stereo not given) 1.68 µM
Cc1cc(C)c(CN2C(=O)c3ccccc3S(=O)(=O)c3ccc(C(=O)OCC4CCCO4)cc32)c(C)c1 (stereo not given) 6.68 µM
Cc1cc(C)cc(C(=O)Nc2ccc3c(N4CCCC4)ncnc3c2)c1 2.37 µM
CCOc1ccc(NC(=O)c2ccc(-c3nnc4ccc(NC(=O)C5CC5)cn34)cc2)cc1 2.99 µM
CCOC(=O)COn1c(-n2nc(C)cc2C)nc2ccccc2c1=O 9.44 µM
CCCCN(C(=O)c1ccco1)c1nnc(-c2cc(OC)c(OC)c(OC)c2)s1 2.99 µM
Cc1nn(-c2ccc(C(C)(C)C)cc2)c(C)c1[C@@H]1C=C[C@@H](NC(=O)c2ccco2)C1 12.2 µM
